# Assay outcomes as filed in PubChem BioAssay.
# Pf growth 96h: Primary qHTS for delayed death inhibitors of the malarial parasite plastid, 96 hour incubation. P. falciparum luciferase reporter growth, 96 h. Potency, µM (highest dose often 28.7 µM), most hits filed as inhibitors. hit rate 6.9% among 320,000. AID 504834, 2011
#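 Readout is luminescence from an integrated firefly luciferase in P. falciparum. Red cells, 2% hematocrit and 0.05% parasitemia final, were cultured with compound through two parasite generations (96 hours) at 37 C, 5% CO2.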
# MARV entry inh: qHTS for inhibitors of binding or entry into cells for Marburg Virus; Marburg virus pseudotyped entry inhibition, cell reporter; Potency, µM (series often up to 37.8 µM), usual class: inhibitors; hit rate 1.8% among 300,000; calls by dose curve; tested in HEK293 cells
# CHX counter: Cycloheximide Counterscreen for Small Molecule Inhibitors of Shiga Toxin; hit rate 12% among 300,000; max response, %; cell reporter, cycloheximide protein synthesis inhibition counterscreen; AID 2314, 2010; in the data active means max response mostly above about 13%, no sharp cut-off; inactive means mostly below about 14%; further: read at 38.3 µM for the half of the compounds with a filed dose
# Shiga toxin inh: A qHTS for Small Molecule Inhibitors of Shiga Toxin. Vero cells, Shiga toxin protein synthesis inhibition reporter. hit rate 9.2% among 290,000. inhibition, % at 38.7 µM; in the data active means inhibition mostly above about 28%, no sharp cut-off; inactive means mostly below about 43%
# Pf growth 48h: Primary qHTS for delayed death inhibitors of the malarial parasite plastid, 48 hour incubation; hit rate 5.9% among 310,000; P. falciparum luciferase growth in erythrocytes, 48 h; Potency, µM (top dose mostly 28.7 µM), hits mostly inhibitors
#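 Here the parasites carry a stable luciferase gene and grow inside erythrocytes in Albumax-based RPMI medium with compound for one erythrocytic cycle. Activity is scored as loss of luminescent signal.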
# Lassa entry inh: qHTS for Inhibitors of binding or entry into cells for Lassa Virus. Lassa virus pseudotype entry inhibition, cell reporter. Potency, µM (highest dose often 37.9 µM), hits mostly inhibitors. hit rate 1.2% among 300,000; calls by dose curve; tested in HEK293 cells; further: nearly all actives have a fitted effect of over 50% in size
# Hits are given with their value; i = inactive; ? = inconclusive; nt = not tested or not shown; [ ] = dose if it differs, or a comment. This is a sample that favours compounds with a hit; in the whole collection about 19% have one here. Unless noted, the call rests on the fitted dose curve; in most records, active means well fitted inhibition curve with a large enough effect; inconclusive means small, poorly fitted or top-dose-only effect, or another doubt; inactive means no such curve, though single readings can be large or run the other way.
SMILES,Pf growth 96h,MARV entry inh,CHX counter,Shiga toxin inh,Pf growth 48h,Lassa entry inh
CC(C)C(c1nnnn1C1CCCC1)N1CCCc2ccccc21 (configuration not stated),i,?,i,i,13µM,i
Cc1ccc(-n2c(SCC(=O)N/N=C/c3c(C)nn(-c4ccccc4)c3C)nc3ccccc3c2=O)cc1,?,?,i,i,i,i
COCCCn1c(=O)c2sccc2n2c(CCCC(=O)Nc3cc(C)cc(C)c3)nnc12,nt,nt,nt,nt,nt,i
Cc1ccc(C)c(OCCn2nnc3ccccc32)c1,i,nt,33,34,i,nt
O=C(NCCCCCCNC(=O)C1CCCC1)C1CCCC1,i,i,i,i,i,i
CC1=NN(c2ccccc2)C(=O)C1C(=O)c1ccc(Cl)cc1 (configuration not stated),i,i,i,i,i,nt
CCOCCCNc1ncnc2c1cnn2-c1ccc(C)c(C)c1,nt,nt,nt,nt,nt,i
COc1ccc(NC(=S)NCc2cccs2)cc1OC,i[5.75 µM],nt,i,i,i,nt
COc1cc(C=NNc2ncnc3c2cnn3C(C)C)ccc1O,nt,nt,nt,nt,nt,12.5µM
CCCCCc1nnc(NC(=O)C2CCCO2)s1 (configuration not stated),nt,i,44.2,66.8,i,i
Cc1ccc(NC2=C(N3CCCCC3)C(=O)c3ccccc3C2=O)cc1,0.074µM,?,50,107,0.17µM,?
O=C(NC1CCCCCC1)c1ccc(CS(=O)(=O)Cc2ccc(F)cc2)o1,?,nt,22,40,i,nt
N=c1sccn1CC(=O)Nc1ccccc1Sc1ccccc1,i,?,i,i,i,?
CN(C)c1cc[n+](CC(=O)c2ccc(OC(F)F)cc2)cc1,0.74µM,?,i,i,0.74µM,?
Cc1ccc(OCC(O)Cn2c(=N)n(Cc3ccccc3)c3ccccc32)cc1 (configuration not stated),3.7µM,?,i,i,nt,?
O=C(Nc1cccc(NC(=O)c2ccc(Br)o2)c1)c1ccccc1,i,i,i,i,i,i
CC12CCC(C/C1=N\N=C1\NC(=O)/C(=C\c3cccc(Br)c3)S1)C2(C)C (configuration not stated),13.1µM,i,i,i,?,i
O=C(Nc1ccc2c(c1)C(=O)N(C1CCCCC1)C2=O)C1CCCO1 (configuration not stated),i,i,9.6,i,i,i
Cc1ccc(/C=C2/SC(=S)N(CCCC(=O)Nc3ccc(O)cc3)C2=O)cc1,i,?,31.4,25.5,?,?
CCCC(=O)N(Cc1cc(=O)[nH]c2ccccc12)c1ccccc1OC,11.7µM,i,i,i,7.38µM,i
COC(=O)N1CCc2c(sc(NC(=O)C3COc4ccccc4O3)c2C(N)=O)C1 (configuration not stated),?,?,nt,nt,15µM,i
COc1cccc(C(=O)Nc2cccc(-c3nnc(-c4ccco4)o3)c2)c1,?,?,i,i,nt,?
COc1cc(C(=O)NCC(=O)NCC(c2ccco2)N2CCCCC2)cc(OC)c1OC (configuration not stated),3.29µM,nt,nt,nt,?,nt
CCCCn1c(SCC(=O)Nc2ccccc2C(F)(F)F)nc2ccsc2c1=O,12µM,i,i,i,i,i
Oc1ccc(C=NNC(=S)Nc2cccnc2)nc1,nt,?,nt,nt,nt,10µM
SMILES,Pf growth 96h,MARV entry inh,CHX counter,Shiga toxin inh,Pf growth 48h,Lassa entry inh
Cc1ccc(S(=O)(=O)N2CCN(C(C(=O)Nc3ccc(F)cc3)c3ccccc3)CC2)cc1 (configuration not stated),?,?,i,i,?,6.3µM
Cc1ccc(Oc2ncnc3sccc23)cc1,i,?,55.0,90.5,i,?
COc1ccc(S(=O)(=O)N(CC(=O)Nc2cc(C)on2)Cc2ccccc2)cc1,i[5.75 µM],i,i,i,?,i
Cc1cc(C)c(C#N)c(N2CCN(Cc3ccccc3)CC2)n1,nt,i,i,i,i,i
CN(CC(=O)Nc1cccc(S(=O)(=O)N2CCCCC2)c1)Cc1ccc(F)cc1,9.3µM,nt,nt,nt,13µM,nt
Cc1ccc(-c2cc(C(=O)N/N=C/c3ccc(Cl)cc3)n[nH]2)o1,?,i,i,i,i,nt
O=C(CSc1ncnc2sc3c(c12)CCCCC3)NCc1ccco1,nt,?,63,103,i,?
O=c1oc2ccc3ccccc3c2cc1-c1nnc(-c2cccs2)o1,i,i,25,i,i,?
COc1ccc(/C=C(\C#N)C(=O)c2cccn2C)cc1,i,nt,i,i,i[0.00184 µM],nt
CC(C)CNC(=O)c1ccccc1NC(=O)CCSc1ccccc1,?,i,i,i,i,i
O=C(Nc1ccccc1O)c1cc2cc(Br)ccc2oc1=O,i,nt,28,114,i,nt
CCCCOc1ccc(-c2nnn(CC(=O)NCCc3c[nH]c4ccccc34)n2)cc1,i,i,15,i,?,i
Cc1ccc(C(=O)N[C@@H](Cc2ccccc2)C(=O)N2CCC3(CC2)NCCc2[nH]cnc23)cc1C,i,nt,i,i,i,nt
COc1ccc(C(=O)Nc2ccc3oc(-c4ccc5ccccc5c4)nc3c2)cc1Br,nt,nt,nt,nt,nt,i
COc1ccc2nc(NC(=O)CSc3nc(SC)ns3)sc2c1,i,nt,47,72,i,nt
CC1(c2ccc([N+](=O)[O-])cc2)CC(C)(C)N(C(=O)c2ccccc2)c2ccccc21 (configuration not stated),?,i,i,i,i,i
C#CCOCCOCCOCCNc1nc(N2CCN(C(=O)[C@H]([C@@H](C)CC)n3cc(CCC(=O)O)nn3)CC2)nc(N2CCN(C(=O)[C@H](C)n3cc(CCCN=C(N)N)nn3)CC2)n1,i,i,i,i,i,i
O=C(CNc1cccc(S(=O)(=O)N2CCOCC2)c1)Nc1cccc(Br)c1,9.28µM,?,nt,nt,6.57µM,i
Cc1ccc(C(=O)CCNc2ccc(F)c(Cl)c2)o1,i,i,i,i,i,i
CCC(=NCCc1c(C)[nH]c2ccc(OC(F)(F)F)cc12)C1=C(O)CC(c2ccccc2)CC1=O (configuration not stated),i,?,i,i,?,?
CCOc1cccc(C2NC(=S)NC(C)=C2C(=O)Nc2ccccc2)c1 (configuration not stated),i,i,i,i,i,i
COc1cccc(OC)c1C(=O)Nc1cc(C)on1,?,i,i,i,i,i
Cc1cc(S(=O)(=O)N2CCN(c3ccc(F)cc3)CC2)ccc1-n1cnnn1,i,?,i,i,i,i
O=[N+]([O-])c1cc(/C=N/O)ccc1Oc1ccccc1Cl,i,i,52.5,50.1,i,i
C[C@@H](NC(=O)CN1C(=O)c2ccccc2S1(=O)=O)c1ccccc1,?,nt,i,i,i,nt
SMILES,Pf growth 96h,MARV entry inh,CHX counter,Shiga toxin inh,Pf growth 48h,Lassa entry inh
CCC(=O)NC(/C=C/c1ccccc1)c1cc([N+](=O)[O-])c2cccnc2c1O (configuration not stated),i,nt,i,i,i,nt
COc1ccccc1C(=O)OCC(=O)Nc1cccc(S(=O)(=O)N2CCCC2)c1,i,i,nt,nt,?,i
Cc1cccc(-n2nc3c(c2NC(=O)c2ccc(S(=O)(=O)N4CCOCC4)cc2)CSC3)c1C,i,i,i,i,12µM,i
Cc1ccnc2nc(C(=O)Nc3ccc(N4CCOCC4)cc3)nn12,i[5.75 µM],i,27.6,74.3,i,i
Cc1ccnc(NC(=O)C2COc3ccccc3O2)c1 (configuration not stated),i,i,65,56,i,?
Cc1ccc(SCc2ccc(C(=O)N3CCCCC3)cc2)cc1,i,nt,28.5,59.1,i,nt
